The first test addresses TBC1D7. Kind of test: pooled miR-30 sensor sort-seq; sequence = guide strand. The note with it: shRNA.
TTTAATTGGTTCACAAAGCGTC had a sensor-assay potency score (higher = more potent) of -0.134. Same read-out and setting: the result for TTGTTATCTTCTCTGCACTGTT reads -0.778.

As to TTTGTTATCTTCTCTGCACTGT, the sensor-assay potency score (higher = more potent) turned out to be 0.575. Same read-out and setting: the result for TTCGACAGCTACAAAAACTAGG reads -0.269; that for TATCTTCTCTGCACTGTTCAGT, 0.23.

The target in another test is TBPL2. The description is as above. The note with it: shRNA.
TCTTGCTGCAAGTCGAGACTGC displayed a sensor-assay potency score (higher = more potent) of 0.000545. On the same count and under the same terms, the result for TATGACAGCAGCAAACCTCTTT reads -0.118. Take TTCCTGGGTAACTTCATCTGGT: the sensor-assay potency score (higher = more potent) is -0.0709.

TACAATTCCACAACATTCTGAA gave a sensor-assay potency score (higher = more potent) of 0.364. The same measure, in the same setting: the result for TACAACTGGGCTGAACAGGGGA reads 0.181. In turn, TACAGTGGAAACTATATTCTGT yielded a sensor-assay potency score (higher = more potent) of 0.659. Same read-out and setting: the result for TTAAAATCGAGGAATCTGGCAG reads 0.087; that for ATAAGCAACACAATTCGTGGTT, 0.695; that for TTTTAGAATAGGATAGATGTTT, -0.912.

Turning to TAAGCAACACAATTCGTGGTTT, the sensor-assay potency score (higher = more potent) was -0.141. Same read-out and setting: the result for ATTTTCTTGCTGCAAGTCGAGA reads -1.3.

The target of the next test is TBX10. Described as above. The note with it: shRNA.
For the sequence TCCAGCTGAACTGTCACTCTGG, the sensor-assay potency score (higher = more potent) was -0.454. On the same count and under the same terms, the result for TTCATCTCCAGCTGAACTGTCA reads -0.543; that for TTGTTGGGGTCTTTCTCCCTGT, -0.814; that for TTGGTGACGATCATCTCAGTGC, -0.282. Sequence TTCTGATAGGCTGTCACTGCTG registered a sensor-assay potency score (higher = more potent) of -0.605.

As to TAGCGCTCACTGTCCTTGCGTG, the sensor-assay potency score (higher = more potent) was -0.517. Turning to TATGGTGCTGGTCGGGTCCTTG, the sensor-assay potency score (higher = more potent) is -1.11. On the same count and under the same terms, the result for TGGAGGTGGAAGCTGAAGCTTT reads -1.2; that for ATACCTGTATCTCTTGTCGTCC, -0.36; that for TATCTCTTGTCGTCCAGGGGGA, -0.47. The same measure, in the same setting: the result for TCACTCTGGACACACGTGGGTT reads -1.06; that for TTGCTGGCGATTTTCAGCTGGG, -0.663.

Another test concerns the target TBX15. The description is as above. The note with it: shRNA.
For TTTCGGTCAATTTTTAATCTGG, the sensor-assay potency score (higher = more potent) was -0.172. On the same count and under the same terms, the result for TGTCTTTCCACTCTCATCCATT reads -1.03; that for TACACAGACAAATTCTTGGTGA, 0.47; that for TAGGCTTCCATCTTGCTGTTGC, 0.42. On the same count and under the same terms, the result for TTAGATTACACAGCTGGCTTTC reads -0.575; that for TTGTACACAGACAAATTCTTGG, -0.17. On the same count and under the same terms, the result for TTGCTATGTAGTACTGCTGATG reads -1.07.

In turn, TTGATCATCCAACTCATTGTTG gave a sensor-assay potency score (higher = more potent) of -0.489. Same read-out and setting: the result for TTAATCTGGTAATCTGCTGATT reads -0.87; that for TTCAGTTCCAATATCATGGAAC, -0.282; that for TTTTAATCTGGTAATCTGCTGA, 0.443.
Further: reference of the scale not given here.
